In PubChem BioAssay (NCATS):
Inconclusive results are not listed. A call without a number means that no potency is given here. Calls of active or inactive are those of the source. The call rests on the fitted dose curve; in most records, active means well fitted inhibition curve with a large enough effect; inconclusive means small, poorly fitted or top-dose-only effect; inactive means flat fitted curve, though single readings scatter.

assay: P-glycoprotein substrates identified in KB-8-5-11 adenocarcinoma cell line, qHTS therapeutic library screen (AID 1346987); details: KB-8-5-11 (P-gp overexpressing) viability, CellTiter-Glo, 72 h; series mostly up to 44.5 µM; further: nearly all actives have a fitted effect of over 65% in size
In short: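 Luminescence from CellTiter-Glo, read 5 min after addition, quantified survival of KB-8-5-11 (P-gp-overexpressing) cells exposed to compounds for 72 h. AC50 was derived from concentration-response curves.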
Potency means the concentration at half of the fitted maximal effect.

| SMILES | Potency | activity change, negative = cytotoxicity | outcome |
| --- | --- | --- | --- |
| COc1cc2c(cc1O)C1(Cc3ccc4c(c3C1O)OCO4)[N+](C)([O-])CC2 (stereo not drawn) | inactive | – | – |
| COc1ccc(CN2CCN(CCCSc3cc(C(C)(C)C)c(O)c(C(C)(C)C)c3)CC2)c(OC)c1OC | – | -16.1% [at 9.29 µM] (inactive) | – |
| COc1cc(NC(=O)c2cccc(-n3cc(NC(=O)Nc4cccc(C)c4)cn3)c2)cc(OC)c1OC | inactive | – | – |
| CC(=O)O[C@@H]1[C@@H](O)[C@H](O[C@@H]2[C@@H](O)[C@@H](O)[C@H](O[C@H]3[C@H](O[C@H]4[C@H](O[C@H]5CC[C@@]6(C)C(CC[C@]7(C)C6CC=C6[C@@H]8CC(C)(C)CC[C@]8(C(=O)O)CC[C@]67C)[C@]5(C)CO)O[C@H](CO)[C@@H](O)[C@@H]4O)OC[C@@H](O)[C@@H]3O)O[C@H]2C)OC[C@H]1O (stereo partly drawn) | – | 7.23% [at 9.29 µM] (inactive) | – |
| C/C=C/C1=CC2=C(CO1)C(=O)C(C)(OC(=O)c1c(C)cc(O)cc1OC)C(O)C2 (stereo not drawn) | inactive | – | – |
| CCC(C)c1ccc(NC(=O)Cn2cnc3c2c(=O)n(C)c(=O)n3C)cc1 (stereo not drawn) | inactive | – | – |
| C[C@H](Nc1ncnc2nc[nH]c12)c1cc2cccc(Cl)c2c(=O)n1-c1ccccc1 | inactive | – | – |
| C=C1CO[C@@]2(O[C@H]3CC4C5CC=C6C[C@@H](O)C[C@@H](O[C@@H]7OC[C@H](O)[C@H](O[C@@H]8OC[C@@H](O)[C@H](O)[C@H]8O)[C@H]7O[C@@H]7O[C@@H](C)[C@H](OC(C)=O)[C@@H](OC(C)=O)[C@H]7OC(C)=O)[C@]6(C)C5CC[C@]4(C)[C@@H]3[C@@H]2C)[C@@H](O)[C@H]1OC1OC(C)C(O)C(O)C1O (stereo partly drawn) | – | – | inactive [at 9.29 µM] |
| CC(C)CCNC(=O)[C@H](CC(C)C)NC(=O)[C@H]1O[C@@H]1C(=O)O | inactive | – | – |
| C[C@H](CN(C)C)Oc1nc(Nc2cc3cccc(Cl)c3cn2)cnc1C#N | 2.91 µM (active) | – | – |
| CC(=O)[C@H]1CC[C@H]2[C@@H]3CC=C4C[C@@H](OS(=O)(=O)O)CC[C@]4(C)[C@H]3CC[C@]12C | inactive | – | – |
| O=C(Nc1nnc(-c2ccc3c(c2)OCCO3)o1)C1CCCCC1 | inactive | – | – |
| C[C@H]1CC[C@@]2(OC1)O[C@H]1CC3[C@@H]4CC[C@@H]5C[C@@H](O[C@@H]6O[C@H](CO)[C@@H](O[C@@H]7O[C@@H](C)[C@H](O)[C@@H](O)[C@H]7O)[C@H](O)[C@H]6O[C@@H]6O[C@H](CO)[C@@H](O)[C@H](O)[C@H]6O)CC[C@]5(C)C4CC[C@]3(C)[C@H]1[C@@H]2C (stereo partly drawn) | – | – | inactive [at 9.29 µM] |
| CCOC(=O)c1cnn(-c2ccccc2)c1NC(=O)c1cc2nc(-c3ccco3)cc(C(F)(F)Cl)n2n1 | inactive | – | – |
| CC(C)(Cc1nc(-c2ccc(O)cn2)no1)C(=O)NC1=C(C(=O)O)CCCC1 | inactive | – | – |
| Cc1cc(-c2ncc(-c3cccnc3)cc2/C=C/c2ccccc2)cnc1-c1cccnc1 | 10.3 µM (active) | – | – |
| Fc1ccc2[nH]ccc2c1-c1nc(N2CCOCC2)c2sc(CN3CCN(CC4CC4)CC3)cc2n1 | 20.6 µM (active) | – | – |
| C[C@@H](NC(=O)C(=O)c1c[nH]c2ccc([N+](=O)[O-])cc12)c1ccccc1 | inactive | – | – |
| COc1ccccc1-c1ccc(-c2cn(C(=O)N3CCCCC3Cc3ccccc3)nn2)cc1 (stereo not drawn) | inactive | – | – |

| SMILES | Potency | activity change, negative = cytotoxicity | outcome |
| --- | --- | --- | --- |
| CC1=C2C[C@@]3(C)C(CCC[C@@H]3C)C(O)C2OC1=O (stereo partly drawn) | inactive | – | – |
| COc1ccccc1C(=O)Nc1cc2c(cc1N1CCCC1)n(C)c(=O)n2C | 18.4 µM (active) | – | – |
| COc1ccc(CNc2nc(N(CCO)CCO)nc3c2ncn3C(C)C)cc1 | 5.8 µM (active) | – | – |
| C=C(NC(=O)C(=C)NC(=O)c1csc(C2=NC3c4csc(n4)C4NC(=O)c5csc(n5)C(C(C)(O)C(C)O)NC(=O)C5CSC(=N5)/C(=C/C)NC(=O)C(C(C)O)NC(=O)c5csc(n5)C3(CC2)NC(=O)C(C)NC(=O)C(=C)NC(=O)C(C)NC(=O)C(C(C)CC)NC2C=Cc3c(C(C)O)cc(nc3C2O)C(=O)OC4C)n1)C(N)=O (stereo not drawn) | inactive | – | – |
| O=C(Nc1ccc(N(Cc2ccsc2)C(=O)Cn2nnc3ccccc32)cc1)C1CC1 | inactive | – | – |
| CN(C)c1ccnc2sc3c(=O)n(N4CCCCCC4)cnc3c12 | inactive | – | – |
| COc1ccc([C@H]2Cc3cccc(O)c3C(=O)O2)cc1OC | inactive | – | – |
| COC(C)(C)CCn1nc(Nc2c(C)cccc2C)c2cnc(Nc3ccc(OCCN4CCCC4)c(F)c3)nc21 | 20.6 µM (active) | – | – |
| O=C(COc1ccc(C(=O)c2ccccc2)cc1)NC1CCN(Cc2ccccc2)CC1 | inactive | – | – |
| O=S1(=O)CCN(Cc2cc(NCC3CCOCC3)c3[nH]c(-c4ccccc4)cc3c2)CC1 | inactive | – | – |
| N#Cc1cc(C2=Nc3ccc(Br)cc3NC(=O)C2)ccn1 | inactive | – | – |
| C=C1C(=O)O[C@@H]2C[C@]3(C)[C@@H](CCC(C)O)[C@@H]3C[C@H]12 (stereo partly drawn) | inactive | – | – |
| CC[C@H]1CN(c2nc(N)c(C(N)=O)nc2Cl)CCN1C1CCN(Cc2ccc(Cl)cc2)CC1 | inactive | – | – |
| COc1ccc(C2Oc3c(OC)cc(CCCO)cc3C2COC2OC(CO)C(O)C(O)C2O)cc1OC (stereo not drawn) | inactive | – | – |
| CC(=O)O[C@H]1CC(C)(C)CC2[C@]13CO[C@@]21CCC2[C@@]4(C)CC[C@H](O[C@@H]5OC[C@H](O[C@@H]6O[C@H](CO)[C@@H](O)[C@H](O)[C@H]6O[C@@H]6OC[C@@H](O)[C@H](O)[C@H]6O)[C@H](O)[C@H]5O[C@@H]5O[C@H](CO)[C@@H](O)[C@H](O)[C@H]5O)[C@@](C)(CO)C4CC[C@@]2(C)[C@]1(C)C[C@H]3O (stereo partly drawn) | – | -5.92% [at 9.29 µM] (inactive) | – |
| C[C@@H]1CC[C@]2(C(=O)O)CC[C@]3(C)C(=CCC4[C@@]5(C)CC[C@H](O)[C@](C)(C(=O)O)C5CC[C@]43C)C2[C@]1(C)O (stereo partly drawn) | inactive | – | – |
| C=C(C)C1CC(O)C(C)C12CC(O)C1(C)OC1C2O (stereo not drawn) | 3.66 µM (active) | – | – |
| O=C(NNc1nc2cc(F)ccc2n2cccc12)c1cnccn1 | 2.31 µM (active) | – | – |
| CN(C)c1ccc(NC(=O)NS(=O)(=O)c2ccc(Cl)cc2)cc1 | inactive | – | – |
